In PubChem BioAssay (NCI):
“And” between values parts separate entries of the source, which are not always exact repeats. Equal entries are not always repeated. Compounds without any hit were thinned out: in the full panel of roughly 79,000, 15% have a hit. The source made the active and inactive calls. Cut-off read from the data, not from the text of the source: active = growth inhibition above about 70%; inactive = the rest.

Assay: NCI Yeast Anticancer Drug Screen. Data for the rad50 strain (AID 155);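 note: 0% = growth of vehicle-only cultures of the same strain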
Conditions: S. cerevisiae rad50 strain growth inhibition; at 50.0 µM; active compounds read high
In short: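 Vehicle-treated cultures provide the reference for the growth inhibition reported for compound-exposed, repair-deficient yeast.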

| SMILES | growth inhibition |
| --- | --- |
| CN1CCc2c([nH]c3ccccc23)C1 | 18.4% (inactive) |
| Cc1ccc(OP(=O)(Oc2ccc(C)c(C)c2)Oc2ccc(C)c(C)c2)cc1C | -3.7% (inactive) |
| [O-][N+]12CCCCC1C1CC(C2)C2CCCC(c3ccccc3)N2C1 (centres undefined) | 3.55% (inactive) |
| Cc1cccc(NC(=O)CCl)c1 | 1.65% (inactive) |
| COC(C(=O)C(O)C(C)O)C1Cc2cc3cc(OC4CC(OC(C)=O)C(OC5CC(O)C(OC)C(C)O5)C(C)O4)cc(O)c3c(O)c2C(=O)C1OC1CC(OC2CC(OC3CC(C)(O)C(OC(=O)C(C)C)C(C)O3)C(O)C(C)O2)C(O)C(C)O1 (centres undefined) | 1.55% (inactive) and 17.7% (inactive) |
| CCOP(=O)(OCC)/C(C#N)=C/c1cn(C)cn1 | -3.35% (inactive) |
| OCN1CCC23c4c5ccc(O)c4OC2C(O)C=CC3C1C5 (centres undefined) | -4.75% (inactive) |
| C/C=C(\C)C(=O)OC1CCN2CC=C(COC(=O)C(O)(C(C)O)C(C)(C)O)C12 (centres undefined) | 12.3% (inactive) |
| ClCCN(CCCl)c1ccc(N=Cc2ccccc2)cc1 | 24.9% (inactive) |
| Cn1c(O)c(C=N)c(=O)n(C)c1=O | 15.1% (inactive) |
| O=P1(C(Cl)Cl)OCCCO1 | -9.35% (inactive) |
| CN(C(=O)Oc1ccccc1)c1ccc(S(=O)(=O)F)cc1 | 97.8% (active) |
| CC(C)=NNC1=NC(CC(C)C)P(=O)(NCCCCNP2(=O)SC(NN=C(C)C)=NC2CC(C)C)S1 (centres undefined) | -5.25% (inactive) |
| O=C([O-])C(F)(F)F.O=[N+]([O-])O.[Co+3].[NH2-].[NH2-].[NH2-].[NH2-].[NH2-] | 5.25% (inactive) |
